Out of some 410,000 compounds screened, about 6,400 (1.6%) were called active. Where a call stands in place of a potency, no number is given. Inconclusive results (about 20%) are left out. The sample holds actives, similar compounds and a random draw of the others, so the mix is not that of the screen. Calls come from the whole dose curve; as a rule, active = well fitted inhibition curve with a large enough effect; inconclusive = small, poorly fitted or top-dose-only effect; inactive = no such curve, though single readings can be large or run the other way.
Potency is the fitted concentration of half-maximal effect.

Sequence of Glucagon-like peptide 1 receptor (Homo sapiens) (P43220 whole entry, looked up): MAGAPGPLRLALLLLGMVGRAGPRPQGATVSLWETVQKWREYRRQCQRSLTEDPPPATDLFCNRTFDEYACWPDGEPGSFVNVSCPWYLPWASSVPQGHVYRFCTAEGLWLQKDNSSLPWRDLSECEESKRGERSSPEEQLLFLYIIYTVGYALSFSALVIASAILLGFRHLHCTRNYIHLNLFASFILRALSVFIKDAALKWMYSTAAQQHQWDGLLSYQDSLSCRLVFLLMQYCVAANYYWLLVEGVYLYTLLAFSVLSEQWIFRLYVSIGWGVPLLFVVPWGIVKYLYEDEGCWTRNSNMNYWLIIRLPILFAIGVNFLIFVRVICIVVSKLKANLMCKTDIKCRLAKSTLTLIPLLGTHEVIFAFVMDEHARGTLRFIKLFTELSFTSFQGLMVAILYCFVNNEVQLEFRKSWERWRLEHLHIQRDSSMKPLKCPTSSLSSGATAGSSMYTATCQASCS

This test addresses Glucagon-like peptide 1 receptor (Homo sapiens) (UniProt P43220). In words: qHTS of GLP-1 Receptor Inverse Agonists (Inhibition Mode). Note: nearly all actives have a fitted effect of over 55% in size. As to conditions: HEK293 GLP-1R CRE-luciferase, luminescence, 24 h, GLP-1R form is constitutively active; series mostly up to 38.3 µM. The source says: The overall goal of this project was to develop a novel assay for discovering small molecule ligands for class B1 G protein-coupled receptors (GPCRs). Very few agonists (or inverse agonists in inhibition mode) with generally weak activity for this entire group of physiologically important receptors are known to date. To establish proof-of-principle that this critical bottleneck can be overcome with a suitable screening approach, our studies focused on the class B1 receptor for glucagon-like peptide-1 (GLP-1R), a potential therapeutic target for diabetes and neurodegenerative disease. The assay was developed using a cell-based functional readout. Toward this goal, stably transfected HEK293 cell clones were established that co-express (i) a cAMP-responsive luciferase reporter gene, and (ii) constitutively active GLP-1R that upon ligand interaction inhibit (inverse agonists) the luciferase activity. In addition, two control cell lines were developed: (i) one that express only the cAMP-responsive reporter gene to enable initial exclusion of GLP-1R independent effects of candidate probes; and (ii) one with the reported gene cloned with another constitutively active orphan receptor GPR119 to enable exclusion of GLP-1R independent inhibitor effects of candidate inverse agonists. To that end, this assay was optimized for 1536-well format and screened against the MLSMR. […] NIH Molecular Libraries Probe Production Network [MLPCN] NIH Chemical Genomics Center [NCGC] Grant: NS064851 PI Name: Martin Beinborn, Tufts Medical Center
Six ul of cell suspension (200 cells/uL in DMEM + 10% Nu serum + 1% pen-strep) is dispensed in a white solid 1536-well plate. The plates are incubated for 12 hours at 37 deg C at 5% CO2 followed by addition of 23 nL compounds. After 24 hr incubation at 37 deg C and 5% CO2, 3 uL of luciferase assay detection reagent is added. A luminescence read is obtained on the PerkinElmer Viewlux after 12 min incubation at room temperature.
A general note: In qHTS, concentration-response curves come from the screen itself.
As to `Cn1ncc([N+](=O)[O-])c1C(=O)Nc1cc(Cl)ccc1Cl`, the Potency result was “inactive”.

In the case of `CN(Cc1ccccc1)C(=O)[C@@H]1CCCN1C(=O)[C@@H]1CCCN1C(=O)c1c(F)cccc1F`, the Potency result is “inactive”.

`OC[C@H]1O[C@@H](c2nc(-c3nc(-c4ccc(F)cc4)no3)cs2)[C@H](O)[C@@H](O)[C@H]1O`: the Potency entry was “inactive”.

Consider `CC(C)C[C@H]1CN([C@@H](Cc2ccccc2)CN2CCC[C@@H]2CN2C(=O)C(=O)NC[C@@H]2Cc2ccc(O)cc2)C(=O)C(=O)N1CCc1ccccc1`, for which the Potency entry was “inactive”.

Take `O=C(Nc1cccc2cccnc12)c1ccc2sc([C@H]3C[C@H](O)[C@@H](CO)O3)nc2c1`: the Potency entry was “inactive”.

For `Cc1ccccc1OCC(=O)Nc1ccc(S(=O)(=O)N2CCOCC2)cc1`, the Potency result is “inactive”.

Take `O=C1OCCC1=COCCCCOC=C1CCOC1=O`: the Potency result is “inactive”.

With `Cc1cccc(CN2CCN(C3CN(Cc4ccccc4)S(=O)(=O)C3)CC2)c1` (centres undefined), the Potency result is “inactive”.

For `Cc1ccc(-c2nn(-c3ccccc3)cc2/C=C/C(=O)Nc2cccc(S(N)(=O)=O)c2)cc1`, the Potency is 5.01 µM (active).

With `COc1cccc(CNC(=O)c2n[nH]c3ccccc23)c1`, the Potency result was “inactive”.

As for `CCN(CC(=O)Nc1cc(Cl)ccc1C)C(=O)CSCc1ccccc1`, the Potency was 12.6 µM (active).

For `CCOc1ccc(NS(=O)(=O)c2ccc(C(=O)NCC3CCCO3)cc2)cc1` (centres undefined), the Potency result is “inactive”.

As for `CCOc1ccc(NC(=O)c2nc(SCC)ncc2Cl)cc1`, the Potency entry was “inactive”.

Take `O=C(NCc1ccc2c(c1)CCN2C(=O)c1ccccc1)Nc1cc(F)ccc1F`: the Potency was 10 µM (active).

`CC1(C(=O)NS(=O)(=O)c2ccc(C#N)cc2)CCN1C(=O)CC1CCCC1` (centres undefined): the Potency result is “inactive”.

As for `O=C(C1CCCN(S(=O)(=O)c2ccc([N+](=O)[O-])cc2)C1)N1CCCCC1` (centres undefined), the Potency result was “inactive”.

As for `O=S1(=O)CC(N2CCN(c3ccccn3)CC2)CN1Cc1ccc(F)cc1` (centres undefined), the Potency result is “inactive”.

On to `CC1(C(=O)NS(=O)(=O)c2ccc(C#N)cc2)CCN1C(=O)c1ccc(C2CCCCC2)cc1` (centres undefined), for which the Potency entry was “inactive”.

Consider `CCNC(=S)Nc1cccc(Cl)c1C`, for which the Potency result was “inactive”.

Take `COc1ccc(-c2cn3ccc(C)cc3n2)cc1`: the Potency was 6.31 µM (active).

As for `COC(=O)c1ccc2nc(-c3ccc(F)cc3)c(Cc3ccc(C)cc3)n2c1`, the Potency result was “inactive”.

With `COc1cc2[nH]c(=O)n(Cc3ccc(C(=O)NC4CCN(Cc5ccccc5)CC4)cc3)c(=O)c2cc1OC`, the Potency entry was “inactive”.

As for `O=C(NCC(F)(F)F)c1ccc(S(=O)(=O)NCCc2ccc3c(c2)OCCO3)cc1`, the Potency result was “inactive”.

`CCN(CC)S(=O)(=O)c1ccc(N2CCCC2)c(NS(=O)(=O)c2cccs2)c1`: the Potency result was “inactive”.

On to `O=C(Nc1ccc(OCCO)cc1)c1csc([C@H]2C[C@H](O)[C@@H](CO)O2)n1`, for which the Potency entry is “inactive”.

As to `C=CCOC(=O)N1CCC2CC1c1cc(-c3ccc(OC)cc3)ccc12` (centres undefined), the Potency is 10 µM (active).

For `COc1ccc(NC(=O)C2COc3ccccc3O2)cc1` (centres undefined), the Potency entry was “inactive”.

Regarding `CC1(C2CC2)NC(=O)N(CC(=O)N2CCN(c3ccccc3F)CC2)C1=O` (centres undefined), the Potency entry was “inactive”.

In the case of `CCCOc1ccc(NC(=O)CC2C(=O)N(c3ccccc3)C(=O)N2Cc2ccco2)cc1` (centres undefined), the Potency result is “inactive”.

These data come from PubChem BioAssay AID624417 (National Center for Advancing Translational Sciences (NCATS), 2012).
